Measurements as given in PubChem BioAssay (EPA / NIEHS).
Records with an inconclusive call do not appear. Activity calls are given as the source filed them. The calls were made as follows, unless noted: active = hit-call score of the fitted dose curve at least 0.9, where 1 is the maximum; inconclusive = response in the unintended direction; inactive = score below 0.9.

How the values were obtained:
[1] = target: human Peroxisome Proliferator-activated Receptor delta (PPARd), PPARD (gene 5467) (UniProt Q03181); assay: ATG_PPARd_TRANS: Attagene TRANS-FACTORIAL HepG2 Assay for human Peroxisome Proliferator-activated Receptor delta (PPARd) (AID 2283002)
Method in brief: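 Read-out is induced reporter mRNA, quantified by RT-PCR with fluorescent labelling and capillary electrophoresis after 24 h dosing. Cells are HepG2 transiently carrying multiple GAL4-UAS reporter units driven by exogenous NR-GAL4 chimeras; DMSO serves as baseline.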

[2] = target: Retinoic acid receptor alpha (Homo sapiens) (UniProt P10276); assay: ATG_RARa_TRANS: Attagene TRANS-FACTORIAL HepG2 Assay for human Retinoic Acid Receptor alpha (RARa) (AID 2283005)
Method in brief: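 Reporter transcripts, measured by RT-PCR with fluorescent labeling and capillary electrophoresis after 24 h dosing, reflect activity of an exogenous human RARa–GAL4 fusion in transiently transfected HepG2. Fitted for increase relative to DMSO.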

[3] = target: Peroxisome proliferator-activated receptor gamma (Homo sapiens) (UniProt P37231); assay: ATG_PPARg_TRANS: Attagene TRANS-FACTORIAL HepG2 Assay for human Peroxisome Proliferator-activated Receptor-gamma (PPARg) (AID 2283007)
Method in brief: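 HepG2 cells transiently transfected with multiplexed GAL4-UAS reporter units and exogenous chimeric NR-Gal4 proteins; reporter mRNA quantified after 24 h compound exposure by RT-PCR, fluorescent labelling, HpaI digestion and capillary electrophoresis; gain-of-signal fitted versus DMSO baseline.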

[4] = target: Nuclear receptor subfamily 1 group I member 2 (Homo sapiens) (UniProt O75469); assay: ATG_PXR_TRANS: Attagene TRANS-FACTORIAL HepG2 Assay for human Pregnane X Receptor (PXR) (AID 2283008)
Method in brief: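 HepG2 cells transiently transfected with GAL4-UAS reporter units and PXR-Gal4 chimera, exposed 24 h. Reporter mRNA quantified by RT-PCR, fluorescent labelling, HpaI digestion and capillary electrophoresis; gain of signal vs DMSO.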

[5] = target: human Retinoic Acid Receptor gamma (RARg), RARG (gene 5916) (UniProt P13631); assay: ATG_RARg_TRANS: Attagene TRANS-FACTORIAL HepG2 Assay for human Retinoic Acid Receptor gamma (RARg) (AID 2283009)
Method in brief: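 Transient transfection of HepG2 with multi-reporter constructs, then 24 h chemical treatment. Total RNA isolated, reverse-transcribed, PCR-amplified, fluorescently labelled and resolved by capillary electrophoresis; activity scored as mRNA induction versus DMSO.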

[6] = target: human RAR-related Orphan Receptor gamma (RORg), RORC (gene 6097) (UniProt P51449); assay: ATG_RORg_TRANS: Attagene TRANS-FACTORIAL HepG2 Assay for human RAR-related Orphan Receptor gamma (RORg) (AID 2283011)
Method in brief: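 Transient MRTU transfection of HepG2 (TRANS format, exogenous NR-Gal4 chimera). 24 h dosing. Total RNA → oligo(dT) RT → PCR → 6-FAM labelling → HpaI cut → CE. Gain vs DMSO.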

[7] = target: Retinoic acid receptor RXR-alpha (Homo sapiens) (UniProt P19793); assay: ATG_RXRa_TRANS: Attagene TRANS-FACTORIAL HepG2 Assay for human Retinoid X Receptor alpha (RXRa) (AID 2283012)
Method in brief: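 Transient transfection of human HepG2 with multiple GAL4-UAS reporter constructs; 24 h compound exposure; total RNA isolated, reverse-transcribed, PCR-amplified, 6-FAM labelled, HpaI-cut, resolved by capillary electrophoresis. Positive-direction fit versus DMSO.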

[8] = target: human Vitamin D Receptor (VDR), VDR (gene 7421) (UniProt P11473); assay: ATG_VDR_TRANS: Attagene TRANS-FACTORIAL HepG2 Assay for human Vitamin D Receptor (VDR) (AID 2283022)
Method in brief: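 RT-PCR/capillary electrophoresis read-out of reporter mRNA induction in transiently transfected HepG2; 24 h dosing; chimeric NR-Gal4 (TRANS format); gain-of-signal fit against DMSO baseline.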

[9] = target: human Thyroid Receptor alpha (THRa1), THRA (gene 7067) (UniProt P10827); assay: ATG_THRa1_TRANS: Attagene TRANS-FACTORIAL HepG2 Assay for human Thyroid Receptor alpha (THRa1) (AID 2283014)
Method in brief: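 Transient HepG2 transfection, NR-Gal4 chimera driving GAL4-UAS reporters; 24 h compound exposure; total RNA, oligo(dT) RT, PCR, fluorescent primer extension, capillary electrophoresis. Upward direction vs DMSO control.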

[10] = target: human RAR-related Orphan Receptor beta (RORb), RORB (gene 6096) (UniProt Q92753); assay: ATG_RORb_TRANS: Attagene TRANS-FACTORIAL HepG2 Assay for human RAR-related Orphan Receptor beta (RORb) (AID 2283010)
Method in brief: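 Readout is reporter-gene mRNA induction, detected as fluorescence after RT-PCR and capillary electrophoresis, fitted for gain of signal against DMSO controls. Transiently transfected HepG2 liver cells carrying GAL4-UAS reporter constructs were treated for 24 hours.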

[11] = target: human Retinoid X Receptor beta (RXRb), RXRB (gene 6257) (UniProt P28702); assay: ATG_RXRb_TRANS: Attagene TRANS-FACTORIAL HepG2 Assay for human Retinoid X Receptor beta (RXRb) (AID 2283013)
Method in brief: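 Transfect HepG2 with GAL4-UAS multi-reporter constructs (chimeric NR-Gal4, TRANS format); dose compound 24 h; isolate RNA, RT-PCR, FAM primer extension, HpaI digest; quantify by capillary electrophoresis; positive direction vs DMSO.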

[12] = target: human Retinoic Acid Receptor beta (RARb), RARB (gene 5915) (UniProt P10826); assay: ATG_RARb_TRANS: Attagene TRANS-FACTORIAL HepG2 Assay for human Retinoic Acid Receptor beta (AID 2283004)
Method in brief: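 Readout is reporter mRNA induction: RNA reverse-transcribed, PCR-amplified, FAM-labelled, HpaI-cut and resolved by capillary electrophoresis. Transiently transfected HepG2 cells carrying exogenous NR–Gal4 chimeras were dosed for 24 h; activity fitted upward relative to DMSO.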

[13] = read-out: Intercellular Adhesion Molecule 1 (ICAM1), ICAM1 (gene 3383); assay: BSK_3C_ICAM1: BioMAP Diversity Plus: 3C Assay for Intercellular Adhesion Molecule 1 (ICAM1) Biomarker Activity (AID 2283003; active = hit-call score of the fitted dose curve at least 0.9, where 1 is the maximum; inactive = score below 0.9); settings: primary human endothelial cells (HUVEC); actives raise or lower the signal
Method in brief: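 ICAM-1 levels measured by ELISA after HUVEC cultures in the 3C system had been dosed for 24 h. Gain or loss of signal relative to DMSO was fitted in both directions.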

[14] = BSK_3C_Proliferation: Cell Proliferation Assessment in the BioMAP Diversity Plus: 3C Assay (AID 2283006; active = hit-call score of the fitted dose curve at least 0.9, where 1 is the maximum; inactive = score below 0.9); settings: primary human endothelial cells (HUVEC)
Method in brief: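 Read-out is total protein by SRB absorbance at 560 nm, taken as a proxy for relative cell number. Primary human umbilical vein endothelium cultured below confluence was dosed for 48 h, TCA-fixed and SRB-stained; curves were fitted bidirectionally versus DMSO.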

[15] = read-out: E-selectin (Homo sapiens) (UniProt P16581); assay: BSK_3C_Eselectin: BioMAP Diversity Plus: 3C Assay for Eselectin Biomarker Activity (AID 2283015; active = hit-call score of the fitted dose curve at least 0.9, where 1 is the maximum; inactive = score below 0.9;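 also: cell surface E-selectin protein quantified by ELISA 24 h after dosing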); settings: primary human endothelial cells (HUVEC); actives raise or lower the signal
Method in brief: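 HUVEC, 3C stimulation; compound exposure 24 h; E-selectin by ELISA; gain- or loss-of-signal fitted bidirectionally vs DMSO baseline.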

[16] = read-out: Interleukin-1 alpha (IL1a), IL1A (gene 3552); assay: BSK_BE3C_IL1a: BioMAP Diversity Plus: BE3C Assay for Interleukin-1 alpha (IL1a) Biomarker Activity (AID 2283016; active = hit-call score of the fitted dose curve at least 0.9, where 1 is the maximum; inactive = score below 0.9); settings: primary human bronchial epithelial cells; actives raise or lower the signal
Method in brief: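 BE3C primary human bronchial epithelium; cpd 24 h; IL-1a by ELISA; bidirectional fit vs DMSO; parallel SRB (0.1% SRB, 10% TCA fix, 560 nm) for cytotoxicity.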

[17] = read-out: Monocyte Chemoattractant Protein-1 (MCP1), CCL2 (gene 6347); assay: BSK_4H_MCP1: BioMAP Diversity Plus: 4H Assay for Monocyte Chemoattractant Protein-1 (MCP1) Biomarker Activity (AID 2283018; active = hit-call score of the fitted dose curve at least 0.9, where 1 is the maximum; inactive = score below 0.9); settings: primary human endothelial cells (HUVEC); actives raise or lower the signal
Method in brief: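 ELISA read-out of MCP-1 from human vascular endothelial primary cells taken at 24 hours after compound exposure. Activity was fitted in both directions relative to DMSO, which served as negative control.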

[18] = read-out: Human Leukocyte Antigen - DR isotype (HLADR), HLA-DRA (gene 3122); assay: BSK_3C_HLADR: BioMAP Diversity Plus: 3C Assay for Human Leukocyte Antigen - DR isotype (HLADR) Biomarker Activity (AID 2283019; active = hit-call score of the fitted dose curve at least 0.9, where 1 is the maximum; inactive = score below 0.9;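 also: ELISA of cell-surface HLA-DR on HUVEC 24 h after dosing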); settings: primary human endothelial cells (HUVEC); actives raise or lower the signal
Method in brief: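 HUVEC, 3C stimulation, 24 h post-dose; HLA-DR by ELISA; bidirectional curve fit vs DMSO baseline; gain or loss of signal scored.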

[19] = read-out: Interleukin-8 (IL8), CXCL8 (gene 3576); assay: BSK_3C_IL8: BioMAP Diversity Plus: 3C Assay for Interleukin-8 (IL8) Biomarker Activity (AID 2283020; active = hit-call score of the fitted dose curve at least 0.9, where 1 is the maximum; inactive = score below 0.9); settings: primary human endothelial cells (HUVEC); actives raise or lower the signal
Method in brief: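 ELISA read-out of IL-8 from human umbilical vein endothelium, measured 24 h after chemical dosing. Activity is expressed relative to DMSO negative control, with both increases and decreases fitted.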

Measured: AC50

Sequence of human Retinoid X Receptor beta (RXRb), RXRB (gene 6257) (P28702 whole entry, looked up, the tested form may be a part): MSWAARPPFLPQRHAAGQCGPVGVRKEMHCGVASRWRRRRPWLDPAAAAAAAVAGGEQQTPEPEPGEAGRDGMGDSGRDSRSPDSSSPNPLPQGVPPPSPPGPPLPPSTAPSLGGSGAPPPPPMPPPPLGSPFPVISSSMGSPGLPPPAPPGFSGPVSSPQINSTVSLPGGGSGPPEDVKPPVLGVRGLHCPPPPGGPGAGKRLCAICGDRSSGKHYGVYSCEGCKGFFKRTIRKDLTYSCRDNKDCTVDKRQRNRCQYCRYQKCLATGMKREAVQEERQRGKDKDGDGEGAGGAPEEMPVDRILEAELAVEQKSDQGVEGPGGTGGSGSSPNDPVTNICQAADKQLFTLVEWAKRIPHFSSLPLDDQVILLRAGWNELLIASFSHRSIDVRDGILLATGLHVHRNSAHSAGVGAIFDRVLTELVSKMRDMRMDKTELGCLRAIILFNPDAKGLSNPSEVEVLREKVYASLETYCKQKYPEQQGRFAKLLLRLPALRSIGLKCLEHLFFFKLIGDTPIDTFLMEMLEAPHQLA
Sequence of Retinoic acid receptor RXR-alpha (Homo sapiens) (P19793 whole entry, looked up, the tested form may be a part): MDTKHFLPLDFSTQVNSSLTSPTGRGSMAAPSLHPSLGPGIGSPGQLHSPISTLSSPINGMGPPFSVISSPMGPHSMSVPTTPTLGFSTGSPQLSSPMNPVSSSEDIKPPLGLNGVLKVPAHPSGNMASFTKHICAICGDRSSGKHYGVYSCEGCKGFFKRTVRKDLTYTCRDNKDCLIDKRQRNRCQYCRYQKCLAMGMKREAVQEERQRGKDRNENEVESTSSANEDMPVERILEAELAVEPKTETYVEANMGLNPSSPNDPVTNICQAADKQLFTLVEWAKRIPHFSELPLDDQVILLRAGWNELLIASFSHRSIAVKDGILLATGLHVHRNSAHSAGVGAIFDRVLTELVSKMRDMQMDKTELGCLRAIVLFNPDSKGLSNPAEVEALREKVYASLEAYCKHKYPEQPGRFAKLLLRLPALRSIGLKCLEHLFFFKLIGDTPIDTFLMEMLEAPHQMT
Sequence of E-selectin (Homo sapiens) (P16581 whole entry, looked up): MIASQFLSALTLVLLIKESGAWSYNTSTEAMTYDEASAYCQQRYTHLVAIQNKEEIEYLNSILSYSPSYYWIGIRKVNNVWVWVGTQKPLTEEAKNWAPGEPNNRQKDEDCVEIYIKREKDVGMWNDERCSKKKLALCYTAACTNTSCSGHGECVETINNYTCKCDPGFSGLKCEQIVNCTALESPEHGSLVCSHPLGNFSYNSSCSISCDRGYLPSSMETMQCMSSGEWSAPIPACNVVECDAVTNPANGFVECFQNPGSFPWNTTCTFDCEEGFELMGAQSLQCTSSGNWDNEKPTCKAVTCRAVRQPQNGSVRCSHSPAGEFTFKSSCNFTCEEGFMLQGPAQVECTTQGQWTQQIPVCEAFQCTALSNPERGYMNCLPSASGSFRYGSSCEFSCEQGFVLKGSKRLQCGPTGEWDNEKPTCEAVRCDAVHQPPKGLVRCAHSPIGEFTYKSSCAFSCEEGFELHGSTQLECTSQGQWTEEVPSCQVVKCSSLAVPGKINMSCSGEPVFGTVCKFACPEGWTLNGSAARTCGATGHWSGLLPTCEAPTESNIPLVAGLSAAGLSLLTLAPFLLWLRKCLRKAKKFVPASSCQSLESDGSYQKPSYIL
Sequence of human RAR-related Orphan Receptor beta (RORb), RORB (gene 6096) (Q92753 whole entry, looked up, the tested form may be a part): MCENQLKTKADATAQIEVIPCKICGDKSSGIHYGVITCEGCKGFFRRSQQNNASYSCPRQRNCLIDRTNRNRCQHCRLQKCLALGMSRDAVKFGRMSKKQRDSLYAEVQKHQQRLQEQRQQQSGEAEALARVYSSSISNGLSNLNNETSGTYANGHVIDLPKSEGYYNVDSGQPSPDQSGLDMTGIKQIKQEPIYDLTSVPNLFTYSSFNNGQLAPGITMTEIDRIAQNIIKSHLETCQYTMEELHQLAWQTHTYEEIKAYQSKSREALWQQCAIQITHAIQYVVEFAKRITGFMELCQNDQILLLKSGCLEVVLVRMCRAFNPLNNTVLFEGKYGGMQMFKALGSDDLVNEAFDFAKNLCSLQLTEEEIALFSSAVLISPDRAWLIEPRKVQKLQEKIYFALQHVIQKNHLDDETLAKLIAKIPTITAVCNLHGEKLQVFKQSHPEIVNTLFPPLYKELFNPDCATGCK
Sequence of human Retinoic Acid Receptor gamma (RARg), RARG (gene 5916) (P13631 whole entry, looked up): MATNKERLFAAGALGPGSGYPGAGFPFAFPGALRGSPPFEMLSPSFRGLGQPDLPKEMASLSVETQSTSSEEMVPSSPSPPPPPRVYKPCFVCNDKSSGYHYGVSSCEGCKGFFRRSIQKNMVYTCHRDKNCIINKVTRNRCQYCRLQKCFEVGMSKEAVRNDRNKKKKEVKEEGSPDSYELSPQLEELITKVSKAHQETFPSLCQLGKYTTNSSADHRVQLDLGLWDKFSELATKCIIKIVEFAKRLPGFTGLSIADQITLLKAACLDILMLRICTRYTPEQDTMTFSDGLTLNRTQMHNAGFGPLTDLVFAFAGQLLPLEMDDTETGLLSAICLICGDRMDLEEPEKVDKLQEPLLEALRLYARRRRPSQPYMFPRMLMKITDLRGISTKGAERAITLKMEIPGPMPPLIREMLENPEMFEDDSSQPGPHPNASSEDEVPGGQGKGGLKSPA
Sequence of Nuclear receptor subfamily 1 group I member 2 (Homo sapiens) (O75469 whole entry, looked up, the tested form may be a part): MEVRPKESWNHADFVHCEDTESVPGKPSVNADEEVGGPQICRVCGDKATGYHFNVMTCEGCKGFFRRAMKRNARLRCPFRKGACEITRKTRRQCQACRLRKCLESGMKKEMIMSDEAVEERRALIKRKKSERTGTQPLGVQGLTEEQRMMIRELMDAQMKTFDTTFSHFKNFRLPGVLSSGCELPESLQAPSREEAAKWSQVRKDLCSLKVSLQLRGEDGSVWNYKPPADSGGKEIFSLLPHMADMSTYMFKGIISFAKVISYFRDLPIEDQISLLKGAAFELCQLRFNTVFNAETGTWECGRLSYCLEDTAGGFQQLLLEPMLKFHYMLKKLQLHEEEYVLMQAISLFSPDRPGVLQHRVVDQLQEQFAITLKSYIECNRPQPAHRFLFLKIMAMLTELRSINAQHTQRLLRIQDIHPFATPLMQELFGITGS
Sequence of Retinoic acid receptor alpha (Homo sapiens) (P10276 whole entry, looked up, the tested form may be a part): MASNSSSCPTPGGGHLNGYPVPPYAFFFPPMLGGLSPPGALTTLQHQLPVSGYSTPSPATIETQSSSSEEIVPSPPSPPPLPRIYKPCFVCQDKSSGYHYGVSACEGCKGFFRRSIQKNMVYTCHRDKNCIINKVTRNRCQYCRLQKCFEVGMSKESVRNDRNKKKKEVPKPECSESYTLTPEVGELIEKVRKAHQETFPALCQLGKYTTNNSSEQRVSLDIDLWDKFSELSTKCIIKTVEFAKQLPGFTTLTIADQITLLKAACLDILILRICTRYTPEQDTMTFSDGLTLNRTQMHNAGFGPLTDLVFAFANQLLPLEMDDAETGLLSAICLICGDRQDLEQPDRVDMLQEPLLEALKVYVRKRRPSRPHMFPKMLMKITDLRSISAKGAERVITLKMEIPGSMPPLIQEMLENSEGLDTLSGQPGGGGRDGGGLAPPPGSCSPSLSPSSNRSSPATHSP
Sequence of human Vitamin D Receptor (VDR), VDR (gene 7421) (P11473 whole entry, looked up, the tested form may be a part): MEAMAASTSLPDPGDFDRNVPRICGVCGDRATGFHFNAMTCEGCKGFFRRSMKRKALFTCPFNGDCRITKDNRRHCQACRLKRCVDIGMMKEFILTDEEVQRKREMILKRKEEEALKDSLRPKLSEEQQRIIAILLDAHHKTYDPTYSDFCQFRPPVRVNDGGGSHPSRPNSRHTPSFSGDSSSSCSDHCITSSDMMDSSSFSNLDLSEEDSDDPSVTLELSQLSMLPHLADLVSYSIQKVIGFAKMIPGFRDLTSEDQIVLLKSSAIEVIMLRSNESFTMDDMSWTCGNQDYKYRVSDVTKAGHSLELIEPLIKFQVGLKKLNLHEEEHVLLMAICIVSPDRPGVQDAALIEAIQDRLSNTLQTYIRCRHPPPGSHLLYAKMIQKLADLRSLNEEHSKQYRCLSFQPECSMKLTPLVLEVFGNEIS
Sequence of human RAR-related Orphan Receptor gamma (RORg), RORC (gene 6097) (P51449 whole entry, looked up, the tested form may be a part): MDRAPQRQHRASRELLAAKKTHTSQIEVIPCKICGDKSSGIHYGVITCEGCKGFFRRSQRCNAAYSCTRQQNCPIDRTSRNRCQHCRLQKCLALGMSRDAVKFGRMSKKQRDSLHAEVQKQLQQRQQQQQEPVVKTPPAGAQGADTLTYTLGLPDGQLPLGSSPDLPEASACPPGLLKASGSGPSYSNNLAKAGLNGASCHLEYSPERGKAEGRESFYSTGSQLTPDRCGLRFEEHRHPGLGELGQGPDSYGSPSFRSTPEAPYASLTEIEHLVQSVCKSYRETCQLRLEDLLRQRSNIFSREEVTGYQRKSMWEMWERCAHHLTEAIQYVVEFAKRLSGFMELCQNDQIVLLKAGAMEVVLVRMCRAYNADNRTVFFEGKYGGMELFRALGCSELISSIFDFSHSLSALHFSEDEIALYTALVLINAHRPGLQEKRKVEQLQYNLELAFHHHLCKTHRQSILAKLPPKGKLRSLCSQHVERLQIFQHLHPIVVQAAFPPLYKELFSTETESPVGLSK
Sequence of human Peroxisome Proliferator-activated Receptor delta (PPARd), PPARD (gene 5467) (Q03181 whole entry, looked up, the tested form may be a part): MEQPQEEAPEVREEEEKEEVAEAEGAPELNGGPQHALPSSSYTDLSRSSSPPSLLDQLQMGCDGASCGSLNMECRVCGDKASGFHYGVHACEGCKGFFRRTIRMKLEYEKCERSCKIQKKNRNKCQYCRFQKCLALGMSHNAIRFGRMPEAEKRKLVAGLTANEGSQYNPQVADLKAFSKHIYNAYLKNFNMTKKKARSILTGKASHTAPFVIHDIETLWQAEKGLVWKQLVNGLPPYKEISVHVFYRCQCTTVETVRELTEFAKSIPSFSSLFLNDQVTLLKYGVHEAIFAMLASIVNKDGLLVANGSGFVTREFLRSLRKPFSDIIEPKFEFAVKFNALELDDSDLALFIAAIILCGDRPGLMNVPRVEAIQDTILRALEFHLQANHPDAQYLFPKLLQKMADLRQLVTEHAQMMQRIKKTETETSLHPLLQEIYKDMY

CC(=O)OC(C)C
inactive: [1] | [2] | [3] | [4] | [5] | [6] | [7] | [8]

Nc1ccc(-c2ccc(F)cc2)cc1
inactive: [1] | [3] | [4] | [6] | [7] | [9]

c1cc(C(c2ccc(OCC3CO3)cc2)C(c2ccc(OCC3CO3)cc2)c2ccc(OCC3CO3)cc2)ccc1OCC1CO1 (stereo not drawn)
inactive: [1] | [2] | [4] | [9] | [8]

CCC(C)OC(=O)c1ccc(O)cc1 (stereo not drawn)
active: [3] 62.1 µM | [4] 14.8 µM
inactive: [1] | [5] | [7] | [9] | [8]

CC=C1CC2C=CC1C2 (stereo not drawn)
active: [3] 25.9 µM | [4] 7.51 µM
inactive: [1] | [6] | [7] | [9] | [8]

CCCCCCCCCCC=CC#N
active: [3] 28.2 µM | [4] 29.9 µM | [11] 49.2 µM
inactive: [1] | [10] | [7] | [9] | [8]

O=C(O)c1ccccc1Nc1cccc(C(F)(F)F)c1
inactive: [4] | [5] | [7] | [9] | [8]
active: [1] 40.1 µM | [3] 6.64 µM

CCCCCCCCCCCSCC(=O)O
inactive: [2] | [4] | [7] | [9] | [8]
active: [1] 7.11 µM | [3] 9.6 µM | [11] 11.5 µM

O=S(=O)(O)c1cc(S(=O)(=O)O)c2ccc3c(S(=O)(=O)O)cc(S(=O)(=O)O)c4ccc1c2c43
inactive: [1] | [2] | [5] | [10] | [6] | [11] | [9]

OC1CCCC1
inactive: [1] | [2] | [10] | [6] | [9] | [8]

O=S(=O)(Oc1ccc(Cl)cc1Cl)c1ccccc1
inactive: [1] | [7] | [11] | [9] | [8]
active: [3] 29.5 µM | [4] 2.19 µM

C=C[C@](C)(O)CC[C@@H]1[C@@]2(C)CCCC(C)(C)[C@@H]2CC[C@@]1(C)O
active: [4] 0.331 µM
inactive: [1] | [3] | [7]

O=C(c1ccccc1)C1CCC1
inactive: [1] | [3] | [4] | [10] | [7] | [11] | [8]

Cc1cccc(N)n1
inactive: [1] | [12] | [4] | [10] | [6] | [7]

Cc1ccc(C2OC[C@@H]3OC(c4ccc(C)cc4)O[C@H]([C@H](O)CO)[C@@H]3O2)cc1 (stereo partly drawn)
inactive: [1] | [2] | [3] | [4] | [10] | [6] | [11] | [9] | [8]

O=CC1CC1
inactive: [1] | [2] | [5] | [6] | [9]

O=c1cc[nH]c(=S)[nH]1
inactive: [1] | [2] | [3] | [4] | [5] | [9]

Nc1ccc(Oc2ccc(N)c(N)c2)cc1
inactive: [1] | [4] | [5] | [7] | [11] | [9]
active: [3] 60.1 µM

CC(C)(C)C(=O)CCc1ccc(Cl)cc1
inactive: [1] | [3] | [4] | [5] | [6] | [7] | [9] | [8]

CC(=O)OCC(C)OC(C)=O (stereo not drawn)
inactive: [1] | [12] | [4] | [10] | [6] | [8]

CCCCCCCCCCCCCOP(=O)(O)O
inactive: [1] | [4] | [5] | [6] | [8]
active: [3] 16.4 µM

CCCCCCCOC(=O)CCC
inactive: [1] | [5] | [10] | [9] | [8]

O=S(=O)(O)c1ccc2cc(O)c(S(=O)(=O)O)cc2c1
inactive: [1] | [4] | [7] | [8]

COc1ccc(NC(C)=O)cc1N
inactive: [1] | [9]

ON(Cc1ccccc1)Cc1ccccc1
inactive: [1] | [5] | [7] | [11] | [9] | [8]
active: [4] 17.2 µM

CC(CC=O)c1ccccc1 (stereo not drawn)
inactive: [1] | [7] | [11] | [8]
active: [4] 5.22 µM

O=C1Nc2ccccc2C1(c1ccc(O)cc1)c1ccc(O)cc1
inactive: [1] | [4] | [7] | [11] | [8]

CC(C)=CCC[C@H](C)CCO
inactive: [1] | [4] | [7] | [9]

CO[Si](OC)(OC)c1ccccc1
inactive: [13] | [14] | [4] | [9] | [15] | [16] | [17] | [18] | [19] | [8]

CCCCC(CC)COCC1CO1 (stereo not drawn)
inactive: [13] | [14] | [3] | [4] | [6] | [7] | [11] | [9] | [15] | [16] | [17] | [18] | [19]

CCCCCCCCC(=O)OCC
inactive: [12] | [2] | [3] | [4] | [5] | [7] | [11] | [9]

CCCOCCOCCOCCO
inactive: [1] | [4] | [6] | [11] | [8]
